Bioassay records deposited in PubChem BioAssay by National Center for Advancing Translational Sciences (NCATS).
15-hLO-2 inh – blocks human 15-lipoxygenase 2 activity | 0.56% of 110,000 active | Potency, µM (titrated, usually from 57.1 µM), for the others: at the top dose activity change, negative = inhibition, most hits filed as inhibitors | AID 881 | purified 15hLO-2, xylenol orange hydroperoxide absorbance; also: nearly all actives have a fitted effect of over 60% in size
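Purified human 15hLO-2 (50 nM) preincubated 15 min with compound, then 45 uM arachidonic acid for 90 min at RT in 25 mM Hepes pH 7.5, 0.01% Triton X-100. Hydroperoxide detected by Fe-xylenol orange; 573/405 nm absorbance ratio.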
ALOX12 inhib – blocks human 12-lipoxygenase activity | P18054 | purified 12-hLO, xylenol orange hydroperoxide absorbance | Potency, µM (doses to about 57.1 µM), without a hit: at the highest dose activity change, negative = inhibition, usual class: inhibitors | 0.12% of 150,000 active; also: nearly all actives have a fitted effect of over 55% in size
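150 nM 12hLO, 25 mM Hepes pH 7.0 + 0.01% Triton X-100; cpd preinc 15 min RT; 40 uM arachidonic acid, 30 min RT; Fe-XO 30 min; A573/A405 ratio as read-out.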
Starred values were filed as active, the others as inactive; ? = inconclusive; . = no result given; [ ] = dose if it differs, or a comment. The sample as a whole holds a higher share of hits than the screen did. Calls follow the shape of the dose curve; as a rule, active = well fitted curve in the direction sought with a large enough effect; inconclusive = small, poorly fitted or top-dose-only effect, or another doubt; inactive = no such curve, though single readings can be large; an effect the other way counts as inactive or inconclusive. % is scaled to controls: 0 for no effect and ±100 for the full control effect; potency is read from the fitted curve at half-maximal effect.

SMILES | 15-hLO-2 inh | ALOX12 inhib
CC(C)(C)C(=O)CP(=O)(O)O | 0.3%[11.4 µM] | -0.7%[11.4 µM]
NC1(P(=O)(O)O)CCCCC1 | -5.6%[11.4 µM] | -4.7%[11.4 µM]
COC(=O)[C@H]1C(=O)[C@H](C(=O)OC)[C@@H]2CC[C@H]1N2C | -8.3%[11.4 µM] | 0.9%[11.4 µM]
O=C(O)c1cc[c]([Hg][S]c2ncnc3nc[nH]c23)cc1 | 2.51µM* | ?
C=CCc1c(C)[nH]c(=S)c(C#N)c1C | 12.6µM* | -23.6%
C[N+]1(C)CCO[C@@](O)(c2ccc(-c3ccc([C@]4(O)C[N+](C)(C)CCO4)cc3)cc2)C1 | -5.1% | -5.1%
C=CCN1CCc2cccc3c2[C@@H]1Cc1ccc(O)c(O)c1-3 | 6.31µM* | -16.7%
N#CC(C#N)=NNc1ccc(OC(F)(F)F)cc1 | 15.8µM* | -4.8%
N#CC(C#N)=NNc1cccc(Cl)c1 | ? | -11.0%
O=C(NC1(C(F)(F)F)Oc2ccccc2O1)N1CCC2(CC1)OCCO2 | . | -9.1%
COc1cc(C=C(C#N)C#N)cc(O)c1O | ? | -9.3%
O=C(O)[C@@H](O)[C@@H](O)[C@@H]1[O][Sb][O][C@@H]1CO | 9.1%[11.4 µM] | 0.6%[11.4 µM]
O=C(NC1(C(F)(F)F)Oc2ccc(Cl)cc2O1)N1CCC2(CC1)OCCO2 (stereo not drawn) | 7.94µM* | ?
O=C(O)[C@@H](Br)[C@H](Br)C(=O)O | -6.5%[11.4 µM] | 0.9%[11.4 µM]
O=c1cc(-c2ccc(O)c(O)c2)oc2cc(O)cc(O)c12 | 15.8µM* | ?
CSC([N-]/N=C/c1cccc(C)n1)=[S]=[Cu].CS[C@H]([S-])[N-]/N=C/c1cccc(C)n1 | 3.16µM* | ?
CCCN1CCc2cc(O)cc3c2[C@H]1Cc1ccc(O)c(O)c1-3 | -21.2% | -22.0%
N#CC(C#N)=Cc1ccc(O)c(O)c1 | 12.6µM* | ?
O=C(O)[C@H]1[C@H](C(=O)O)[C@H]2CC[C@@H]1O2 | 6.6% | 3.0%
CC1=C2C(=O)[C@@H]3[C@@H](CC=C4C[C@@H](O)CC[C@@]43C)[C@H]2CC[C@@]12O[C@H]1C[C@H](C)CN[C@H]1[C@@H]2C | -1.4%[11.4 µM] | -0.8%[11.4 µM]
CCOC(=O)[C@@H]1[C@@H]2c3ccccc3-c3ccccc3[C@H]2C[C@H]1O | -0.5%[11.4 µM] | -4.6%[11.4 µM]
COCc1cc(C)c(C#N)c(=S)[nH]1 | ? | 0.2%
Cc1ccc(S(=O)ON2CCC(C(=O)O)(c3ccccc3)CC2)cc1 (stereo not drawn) | -3.6%[11.4 µM] | 6.8%[11.4 µM]
Cc1cc2c(C(C)C)c(O)c(O)c(C=O)c2c(O)c1-c1c(C)cc2c(C(C)C)c(O)c(O)c(C=O)c2c1O | 3.55µM* | ?
[N-]=[N+]=CC(=O)CC[C@H](N)C(=O)O | -2.5%[11.4 µM] | -5.6%[11.4 µM]
O=c1c2ccccc2nc(CSc2ncnc3nc[nH]c23)n1-c1ccccc1 | 5.7% | -6.9%
C/C=C(\C)C(=O)O[C@@H]1C(C)=C2[C@H]([C@@H]1OC(=O)CCCCCCC)[C@@](C)(OC(C)=O)C[C@@H](OC(=O)CCC)[C@@]1(O)[C@H]2OC(=O)[C@]1(C)O | 14.2% | -29.6%
